An excerpt weighted towards active compounds, which were near 3.3% of everything screened.
S16 F2sN tox = toxic to S16 Pmp22-F2sN Schwann cells | S16 Pmp22-F2sN Schwann cells viability, CellTiter-Glo, 24 h | Potency, µM (series often up to 57.5 µM), inactives show at the top dose activity change, negative = cytotoxicity, usual class: cytotoxic | 0.48% of 43,000 active | AID 1508642; further: on the % scale 0 is the no-effect control and ±100 the full control effect; nearly all actives have a fitted effect of over 65% in size
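S16 Schwann cells carrying the Pmp22-F2sN reporter, seeded in 1536-well format, were exposed to library compounds for 24 h at 37C. Viability was read as CellTiter-Glo luminescence after 15 min at room temperature.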
HTT prom inh = inhibits huntingtin promoter activity; 0.93% of 48,000 active; HEK293 HTT promoter firefly luciferase reporter, 24 h; Potency, µM (top dose mostly 57.5 µM), inactives show top-dose activity change, negative = inhibition, usual class: inhibitors; further: nearly all actives have a fitted effect of over 50% in size
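Luminescence was read after Dual-Glo reagent and a 10 min room-temperature incubation. Values were normalized to vehicle (0% activity) and zero RLU (-100% activity). Reporter HEK293 cells had been exposed to compounds (up to 57.5 uM final) for 24 h.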
FH mod = Identification of activators of human fumarate hydratase by quantitative high-throughput screening | 0.22% of 54,000 active | Fumarate hydratase, mitochondrial (Homo sapiens), P07954 | Potency, µM (series often up to 79.9 µM), inactives show at the highest dose activity change, negative = inhibition, actives largely listed as inhibitors | FH coupled MDH/diaphorase resazurin fluorescence, 15 min; further: on the % scale 0 is the no-effect control and ±100 the full control effect; the screen sought activators but most active calls are inhibition curves; nearly all actives have a fitted effect of over 45% in size
Target sequence (P07954 whole entry, looked up): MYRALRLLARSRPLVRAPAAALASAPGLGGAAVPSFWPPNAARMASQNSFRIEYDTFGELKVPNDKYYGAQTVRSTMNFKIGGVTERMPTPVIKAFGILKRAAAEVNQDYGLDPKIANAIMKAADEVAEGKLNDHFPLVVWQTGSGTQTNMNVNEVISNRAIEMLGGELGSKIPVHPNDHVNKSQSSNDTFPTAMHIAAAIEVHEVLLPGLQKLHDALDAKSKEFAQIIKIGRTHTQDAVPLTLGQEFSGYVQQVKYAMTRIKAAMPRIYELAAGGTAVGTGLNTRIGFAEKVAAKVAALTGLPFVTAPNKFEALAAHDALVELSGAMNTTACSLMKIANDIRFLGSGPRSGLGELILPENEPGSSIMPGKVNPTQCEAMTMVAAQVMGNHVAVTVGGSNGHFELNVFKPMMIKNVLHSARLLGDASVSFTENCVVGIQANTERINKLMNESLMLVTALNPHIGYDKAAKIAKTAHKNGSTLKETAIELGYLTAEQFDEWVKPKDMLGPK
mTORC1 inh = reduces mTORC1 signaling in Tsc2 and p53 null MEF cells; Tsc2-/- p53-/- MEF, phospho-rpS6 immunofluorescence/PI, 24 h; Potency, µM (doses to about 38.3 µM), for inactives: at the highest dose activity change, negative = inhibition, usual class: inhibitors; 0.78% of 44,000 active; AID 493208;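 further: plate controls were DMSO for no effect and rapamycin for full effect; nearly all actives have a fitted effect of over 50% in size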
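Immunofluorescence of rpS6 phosphorylation in Tsc2-/-, p53-/- MEFs after 24 h compound exposure, normalized to propidium iodide signal. Activity is expressed as % positive cells, thresholded with 7.5 nM rapamycin.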
PMP22 txn = PMP22 gene transcription modulation | S16 Pmp22-F2sN Schwann cells (luciferase reporters placed in the Pmp22 gene), FLuc/NLuc coincidence luminescence, 24 h | Potency, µM (titrated, usually from 57.5 µM), inactives show top-dose activity change, negative = inhibition, hits mostly inhibitors | 2% of 43,000 active | AID 1508649; active means clear falling dose curves in both reporters; inconclusive means both reporters move, but less clearly or upward; inactive means either reporter flat; the % is the NLuc reporter signal; further: on the % scale 0 is the no-effect control and ±100 the full control effect
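Luminescent read-out of sequential FLuc and NLuc signals from a reporter embedded in the Pmp22 3' UTR of S16 Schwann cells, taken after 24 h compound exposure at 37C; compounds reducing both signals score as inhibitors of expression.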
HTT-AS promoter = HTT-AS promoter activation. 0.24% of 48,000 active. Potency, µM (doses to about 57.5 µM), inactives show at the highest dose activity change, positive = activation, most hits filed as activators. AID 1508624. HEK293 HTT-AS promoter firefly luciferase reporter, 24 h; response scale: percent change from vehicle, -100% = no light; further: nearly all actives have a fitted effect of over 55% in size
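Luminescence was read after Dual-Glo reagent and a 10 min room-temperature incubation. Values were normalized to vehicle (0% activity) and zero RLU (-100% activity). Reporter HEK293 cells had been exposed to compounds (up to 57.5 uM final) for 24 h.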
Starred values were filed as active, the others as inactive; ? = inconclusive; · = no result given; [ ] = another dose, or the depositor's remark. Unless noted, the call rests on the fitted dose curve; in most records, active means well fitted curve in the direction sought with a large enough effect; inconclusive means small, poorly fitted or top-dose-only effect, or another doubt; inactive means no such curve, though single readings can be large; an effect the other way counts as inactive or inconclusive. Potency means the concentration at half of the fitted maximal effect.

SMILES	S16 F2sN tox	HTT prom inh	FH mod	mTORC1 inh	PMP22 txn	HTT-AS promoter
Cc1ccc(NC(=O)C(=O)NCc2ccco2)cc1	-13%	48%	10%	10%	15%	5µM*
COc1cc(C(=O)n2nc(C)c(Sc3ccc(Cl)cc3)c2C)cc(OC)c1OC	13%	-27%	-9%	10µM*	-4%	-17%
CC1CCN(C(=O)Cn2c(=O)n(CC3CCC(C(=O)NC(C)C)CC3)c(=O)c3sccc32)CC1 (centres undefined)	1%	-4%	-2%	5%	-43%	-10%
COc1ccc(Cl)cc1NC(=O)c1c(NCc2cccnc2)sc2c1CCC(C)C2 (centres undefined)	?	-28%	-5%	5.8µM*	?	-20%
CCN(CC)CCOc1ccc(C(=C(Cl)c2ccccc2)c2ccccc2)cc1	·	-9%	6%[53.3 µM]	·	·	24µM*
O=C(Nc1ccc(N(Cc2ccsc2)C(=O)Cn2nnc3ccccc32)cc1)C1CC1	·	·	0%	·	·	·
Cc1cccc2sc(N(CCCN(C)C)C(=O)COc3ccccc3)nc12	5%	-2%	-2%	-1%	-10%	-11%
COc1ccc(-c2nc3ccccc3o2)cc1NC(=O)C(C)Oc1ccc(Cl)cc1Cl (centres undefined)	0%	-1%	-16%	-17%	14µM*	-5%
CCCCn1ccc(N2CCC(c3ccccc3)CC2)c(Cl)c1=O	·	·	-9%	·	·	·
Cc1cc(Nc2ncc(Cl)c(Nc3ccccc3S(=O)(=O)C(C)C)n2)c(OC(C)C)cc1C1CCNCC1	·	·	4%	·	·	·
Cc1oc(-c2cccc(Cl)c2)nc1CN1CCC(C(=O)NCCCN2CCN(c3ccc(F)cc3)CC2)CC1	10µM*	?	4%	0%	9.6µM*	-46%
COc1cc(C(=O)NC2CCN(C)CC2)c(F)cc1Nc1ncc2c(n1)N(C1CCCC1)CC(F)(F)C(=O)N2C	·	·	-7%	·	·	·
Cc1c(C(=O)OCCOc2ccccc2)[nH]c2c1C(=O)CC(c1ccccc1Cl)C2 (centres undefined)	?	?	-2%	1.3µM*	5.3µM*	-58%
COc1cc(C(=O)O)ccc1NC(=O)C1NC(CC(C)(C)C)C(C#N)(c2ccc(Cl)cc2F)C1c1cccc(Cl)c1F (centres undefined)	·	·	32µM*	·	·	·
Cc1cc(C)cc(NC(=O)Cn2c(=O)oc3cc(S(=O)(=O)N4CCCC4)ccc32)c1	16%	?	-14%	-9%	-27%	-33%
COC1CC/C=C(\C)C(=O)Nc2cc(O)cc(c2)CC(C)CC(OC)C(O)C(C)/C=C(\C)C1OC(N)=O (centres undefined)	·	·	-2%[53.3 µM]	·	·	·
O=C(Nc1ccc(O)c(-c2nc3ccccc3o2)c1)c1ccc(Br)cc1	-7%	-25%[11.5 µM]	4%	12%	-2%	-13%
CCCC(=O)OC1=CN(Cc2ccccc2)S(=O)(=O)c2ccccc21	3%	-8%	-16%	16µM*	-11%	-9%
Cc1ccc(OCC(=O)Nc2cccc(-c3nc4ccccc4s3)c2)cc1	1%	84%	?	-9%	-4%	?
CCOC(=O)N1c2ccc(C(F)(F)F)cc2C(N(Cc2cc(C(F)(F)F)cc(C(F)(F)F)c2)C(=O)OC)CC1CC (centres undefined)	·	·	-6%	·	·	·
COc1ccc(OCC(O)Cn2c(=N)n(CCN3CCCCC3)c3ccccc32)cc1 (centres undefined)	?	-16%	1%	·	?	-12%
CCOc1ccc(Nc2nc(-c3cccc(Cl)c3)c3c(n2)-c2ccccc2OC3)cc1	1%	-9%	0%	2.3µM*	-4%	-12%
CCCCOC(=O)c1cccc(NC(=O)c2cc3ccccc3o2)c1	-15%	10µM*	-28%	17%	?	-52%
CSc1ccc(CCNc2ncnc3onc(-c4ccc(Cl)cc4)c23)cc1	-20%	18µM*	-10%	-7%	?	-53%
Cc1cccc(-n2cnc3cc(C(=O)NC4CCCCCC4)ccc32)c1	?	?	-15%	9.3µM*	?	-36%
SMILES	S16 F2sN tox	HTT prom inh	FH mod	mTORC1 inh	PMP22 txn	HTT-AS promoter
Cc1ccc(-c2cn3c(n2)sc2cc(C(=O)NCCCN4CCCCC4)ccc23)cc1	4µM*	?	1%	7%	8.9µM*	-51%
CC(=O)c1ccc(NC(=O)Cn2cc(S(=O)(=O)Cc3cccc(Cl)c3)c3ccccc32)cc1	-3%	?	-8%	?	?	-31%
CC(CNC(=O)CCn1c(=O)c2cccn2c2ccc(F)cc21)c1ccccc1 (centres undefined)	-1%	-8%	-2%	-5%	?	-20%
O=c1cc(-c2ccccc2)oc2c(O)c(O)ccc12	·	·	16µM*	·	·	·
COc1nc2sc(C(=O)NC3CC3)c(N)c2c(C)c1Cl	·	·	-7%	·	·	·
CCCc1nnc(NC(=O)c2cc(=O)c3ccccc3o2)s1	0%	47%	-3%	3%	-20%	4µM*
Cc1ccc(C)c(CN2CCC(CNC(=O)Nc3ccc(Br)cc3F)CC2)c1	28µM*	?	-11%	?	?	-37%
CC1(C)CCCC2(C)C1CC(=O)C13CC(CCC12)C(O)(CO)C3 (centres undefined)	·	·	-1%[53.3 µM]	·	·	·
CCOC(=O)c1ccccc1NC(=O)n1ncc2cc(Cl)ccc21	-2%	2%	2%	2%	10%	0%
CCc1ccc(S(=O)(=O)c2nnn3c2nc(Nc2ccc(NC(C)=O)cc2)c2sccc23)cc1	11%	-4%	-15%	1%	11µM*	-10%
